The values below come from PubChem BioAssay (NCATS).

Records with an inconclusive call do not appear. A call without a number means that no potency is given here. Calls of active or inactive are those of the source. Unless noted, calls follow the shape of the dose curve; as a rule, active = well fitted curve in the direction sought with a large enough effect; inconclusive = small, poorly fitted or top-dose-only effect, or another doubt; inactive = no such curve, though single readings can be large; an effect the other way counts as inactive or inconclusive.

Test [1] addresses Calcium and integrin-binding protein 1 (Homo sapiens) (UniProt Q99828). The experiment in a line: Validation qHTS for Identification of Calcium Integrin Binding protein 1 (CIB1) Competitor (AID 1508618). A digest of the protocol: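 Fluorescence polarization with 1 uM CIB1-GST and 100 nM FITC-alphaIIb peptide in HEPES pH 7.4, NaCl, 5 mM CaCl2, Tween20. Compounds at up to 114 uM final, preincubated with protein 15 min; read after 15 min more at RT.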
In general terms: Quantitative high-throughput screening tests each substance at several concentrations.

Test [2] shares this target. Kind of test: Primary qHTS for Identification of Calcium Integrin Binding Protein 1 (CIB1) Competitor (AID 1508620).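 Also: GST tagged CIB1 binding a fluorescein labelled alphaIIb integrin peptide tracer; top concentration of the series differs between compounds.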 In short, it runs like this: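 Fluorescence polarization competition: CIB1-GST (1 uM final) preincubated with compound 15 min at room temperature, then FITC-labeled alphaIIb peptide (100 nM final) added for another 15 min. Polarization read at Ex 480/Em 540.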

The target of test [3] is Cytochrome P450 2D6 (Homo sapiens) (UniProt P10635). The experiment in a line: Cytochrome P450 family 2 subfamily D member 6 (CYP2D6) small molecule antagonists: luciferase biochemical (cell-free) qHTS assay (AID 1645840; active = well fitted curve in the direction sought with a large enough effect in the repeat runs; an effect the other way counts as inactive or inconclusive; also: series mostly up to about 57 µM; nearly all actives have a fitted effect of over 55% in size). A digest of the protocol:
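P450-Glo luminescent screen: recombinant CYP2D6 enzyme–proluciferin substrate mix preincubated with compound 10 min at room temperature, then NADPH regeneration added for 1 h at room temperature. Detection reagent added for 20 min; luciferin light read as relative luminescence units.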

The target in test [4] is Cytochrome P450 2C9 (Homo sapiens) (UniProt P11712). The experiment in a line: Cytochrome P450 family 2 subfamily C member 9 (CYP2C9) small molecule antagonists: luciferase biochemical (cell-free) qHTS assay (AID 1645842; active = well fitted curve in the direction sought with a large enough effect in the repeat runs; an effect the other way counts as inactive or inconclusive; also: series mostly up to about 57 µM; nearly all actives have a fitted effect of over 55% in size). A digest of the protocol:
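Luminescence, after 20 min with luciferin detection reagent, reflected CYP2C9 turnover during a 1 h NADPH-driven reaction at 37C. Enzyme-substrate mix contained 0.4% bovine serum albumin and was preincubated with compound 10 min at room temperature.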

A further test has as its target Papain (Carica papaya) (UniProt P00784). The experiment in a line: Primary qHTS assay for inhibitors of the protease papain (AID 1645873).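 Also: papain turnover of Z-FR-AMC read as the AMC fluorescence gain over 10 min.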 Also: potency is read from the fitted curve at half-maximal effect.
Test [5] can be described thus: Counterscreen qHTS for small molecule stabilizers of the endoplasmic reticulum resident proteome: GLuc-NoTag assay (AID 1508627).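 Also: SH-SY5Y cells given compound then 100 nM thapsigargin to empty ER calcium; series mostly up to about 76 µM.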 A digest of the protocol: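 SH-SY5Y cells stably expressing constitutively secreted GLuc (no SERCaMP tag) were pre-incubated 5 h, treated with compound for 19 h, then 100 nM thapsigargin for 4 h at 37C; medium GLuc read by coelenterazine luminescence.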

A short description of test [6]: Primary qHTS for small molecule stabilizers of the endoplasmic reticulum resident proteome: Secreted ER Calcium Modulated Protein (SERCaMP) assay (AID 1508630). A digest of the protocol:
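GLuc-SERCaMP-expressing SH-SY5Y cells, pretreated 16 h with compound, are challenged with thapsigargin to empty ER calcium stores; after 4 h, coelenterazine is added directly to the medium and luminescence is imaged.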

Calcium and integrin-binding protein 1 (Homo sapiens), sequence (Q99828 whole entry, looked up): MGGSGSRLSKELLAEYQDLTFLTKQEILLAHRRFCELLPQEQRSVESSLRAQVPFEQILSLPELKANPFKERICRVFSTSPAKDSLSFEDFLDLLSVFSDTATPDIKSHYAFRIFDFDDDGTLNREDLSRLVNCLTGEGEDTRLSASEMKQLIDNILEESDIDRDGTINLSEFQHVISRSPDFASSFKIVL
Papain (Carica papaya), sequence (P00784 whole entry, looked up): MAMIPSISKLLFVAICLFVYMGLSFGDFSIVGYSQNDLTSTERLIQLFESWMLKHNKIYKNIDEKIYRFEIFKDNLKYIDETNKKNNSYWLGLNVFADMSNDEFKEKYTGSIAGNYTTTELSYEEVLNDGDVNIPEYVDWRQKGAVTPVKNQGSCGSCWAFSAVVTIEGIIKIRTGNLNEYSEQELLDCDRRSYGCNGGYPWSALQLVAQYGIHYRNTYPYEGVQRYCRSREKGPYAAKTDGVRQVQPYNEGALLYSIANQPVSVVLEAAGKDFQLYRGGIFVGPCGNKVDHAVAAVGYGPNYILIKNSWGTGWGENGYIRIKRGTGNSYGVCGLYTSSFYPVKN
Cytochrome P450 2C9 (Homo sapiens), sequence (P11712 whole entry, looked up): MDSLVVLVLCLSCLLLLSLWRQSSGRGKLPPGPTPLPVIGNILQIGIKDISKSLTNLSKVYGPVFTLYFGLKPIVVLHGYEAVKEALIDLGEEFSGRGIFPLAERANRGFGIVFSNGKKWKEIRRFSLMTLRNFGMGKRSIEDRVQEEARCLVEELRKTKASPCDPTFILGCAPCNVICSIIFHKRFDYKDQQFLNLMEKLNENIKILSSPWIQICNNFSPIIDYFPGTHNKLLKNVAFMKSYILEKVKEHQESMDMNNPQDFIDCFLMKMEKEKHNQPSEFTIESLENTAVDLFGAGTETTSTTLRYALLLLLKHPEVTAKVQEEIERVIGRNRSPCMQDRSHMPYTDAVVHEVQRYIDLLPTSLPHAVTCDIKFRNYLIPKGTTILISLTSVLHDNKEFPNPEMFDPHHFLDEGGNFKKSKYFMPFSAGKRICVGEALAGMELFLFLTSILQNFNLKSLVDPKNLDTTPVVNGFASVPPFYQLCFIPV
Cytochrome P450 2D6 (Homo sapiens), sequence (P10635 whole entry, looked up): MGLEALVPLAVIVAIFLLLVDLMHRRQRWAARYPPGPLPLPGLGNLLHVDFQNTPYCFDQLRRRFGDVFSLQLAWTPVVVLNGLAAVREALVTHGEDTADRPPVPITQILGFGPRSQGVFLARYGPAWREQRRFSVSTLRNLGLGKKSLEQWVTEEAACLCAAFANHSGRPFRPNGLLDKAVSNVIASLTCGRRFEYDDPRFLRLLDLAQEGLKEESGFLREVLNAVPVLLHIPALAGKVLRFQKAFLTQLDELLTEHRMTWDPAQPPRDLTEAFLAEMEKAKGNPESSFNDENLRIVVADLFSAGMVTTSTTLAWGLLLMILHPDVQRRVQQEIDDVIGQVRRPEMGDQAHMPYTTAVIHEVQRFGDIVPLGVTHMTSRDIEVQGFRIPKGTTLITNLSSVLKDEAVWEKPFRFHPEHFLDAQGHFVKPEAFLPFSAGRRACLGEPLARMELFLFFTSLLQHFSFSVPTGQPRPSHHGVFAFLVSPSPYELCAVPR

For the compound `CN(CCCOc1ccc(Cc2ccccc2)cc1)CCC(=O)O`, the outcome in test [1] was inactive. Moreover, the Potency entry (in test [2]; in test [3]; in test [4]; with Papain (Carica papaya)) was “inactive” each time.
As for `N#C/C(=C\c1ccc(O)c(O)c1)C(=O)c1ccc(O)c(O)c1`, the outcome in test [1] was inactive. In addition, the Potency entry in test [5] is “inactive”.
Turning to `COc1cccc(OC)c1OCCNCC1COc2ccccc2O1` (stereo not drawn), in test [1], the result was inactive. Also, the Potency entry (in test [6]; with Papain (Carica papaya)) was “inactive” in each case.
In the case of `O=C(O)c1cc(=O)c2ccccc2[nH]1`, in test [1], the result was inactive. The Potency entry (in test [6]; with Papain (Carica papaya)) was “inactive” throughout.
For the compound `c1cnc2c(c1)ccc1cccnc12`, the result in test [1] was inactive. For the same compound, the Potency result in test [6] was “inactive”. Besides, in the test with Papain (Carica papaya), the Potency was 15.8 µM (active).
Take `CCCCCCCCc1ccc(-c2ccc(C(=O)O)cc2)cc1`: the outcome in test [1] was inactive. Also, the Potency result (in test [6]; in the test with Papain (Carica papaya)) was “inactive” throughout.
As to `Nc1ncnc2c1ncn2[C@@H]1O[C@H](COP(=O)(O)OP(=O)(O)OP(=O)(O)OP(=O)(O)OC[C@@H]2O[C@H](n3cnc4c(N)ncnc43)[C@@H](O)[C@H]2O)[C@@H](O)[C@H]1O`, the result in test [1] was inactive. The Potency result (in test [6]; with Papain (Carica papaya)) was “inactive” each time.
Regarding `COC(=O)c1c(C)[nH]c(C)c1C(=O)c1ccccc1Cc1ccccc1`, the result in test [1] was inactive. For the same compound, the Potency entry (in test [6]; with Papain (Carica papaya)) was “inactive” throughout.
For the compound `CC(=O)N[C@H](C(=O)O)C(C)(C)SN=O`, the outcome in test [1] was inactive. For the same compound, the Potency result (in test [6]; in the test with Papain (Carica papaya)) was “inactive” in each case.
In the case of `CC(C)(C)c1ccc(S(=O)(=O)/C=C/C#N)cc1`, the outcome in test [1] was inactive. For the same compound, the Potency entry (in test [6]; in the test with Papain (Carica papaya)) was “inactive” in each case.
As to `CCCCCCCCCCCCCCCC(=O)OC(CC(=O)O)C[N+](C)(C)C` (stereo not drawn), the result in test [1] was inactive. Moreover, the Potency result (in test [6]; with Papain (Carica papaya)) was “inactive” in each case.
As to `Cc1ccc(S(=O)(=O)/C=C/C#N)cc1`, the outcome in test [1] was inactive. Moreover, the Potency result (in test [6]; in the test with Papain (Carica papaya)) was “inactive” throughout.
Turning to `CC(=O)/C=C1\C(=O)N(C)c2ccccc21`, the outcome in test [1] was inactive. Besides, the Potency entry (in test [6]; with Papain (Carica papaya)) was “inactive” in each case.
With `Oc1ccc(C2CNCc3sccc32)cc1O` (stereo not drawn), the outcome in test [1] was inactive. Also, the Potency result (in test [6]; in the test with Papain (Carica papaya)) was “inactive” each time.
Consider `OC[C@H]1O[C@@H](n2cnc3c(NC4CCCCC4)ncnc32)[C@H](O)[C@@H]1O`, for which the result in test [1] was inactive. The Potency entry (in test [6]; with Papain (Carica papaya)) was “inactive” each time.
On to `CN(C)c1ccc(/C=C2\C(=O)Nc3ccccc32)cc1`, for which the outcome in test [1] was inactive. Also, the Potency entry (in test [6]; with Papain (Carica papaya)) was “inactive” in each case.
Turning to `C[C@@H](CN1CCC(Cc2ccccc2)CC1)[C@@H](O)c1ccc(O)cc1`, in test [1], the result was inactive. Moreover, the Potency result (in test [6]; in the test with Papain (Carica papaya)) was “inactive” in each case.
`CC1(C)CCC=[N+]1[O-]`: in test [1], the outcome was inactive. In addition, the Potency result (in test [6]; with Papain (Carica papaya)) was “inactive” in each case.
For the compound `CCCCCCCCCCCCCCCCCC(=O)OC(CC(=O)O)C[N+](C)(C)C` (stereo not drawn), the result in test [1] was inactive. Moreover, the Potency entry (in test [6]; with Papain (Carica papaya)) was “inactive” each time.
As for `NC[C@@H]1O[C@H](C23CC4CC(CC(C4)C2)C3)Cc2c1ccc(O)c2O`, in test [1], the outcome was inactive. The Potency result (in test [6]; in the test with Papain (Carica papaya)) was “inactive” throughout.
For the compound `Cc1cc(NC2CCCCC2)nc(-n2nc(C)cc2C)n1`, the result in test [1] was inactive. Further, the Potency entry (in test [6]; in the test with Papain (Carica papaya)) was “inactive” in each case.
With `NC(=O)C(=O)O`, the outcome in test [1] was inactive. The Potency result (in test [6]; with Papain (Carica papaya)) was “inactive” each time.
Regarding `O=Nc1ccc2oc(=O)ccc2c1`, the result in test [1] was inactive. In addition, the Potency result (in test [6]; with Papain (Carica papaya)) was “inactive” each time.
Consider `O=C(O)CNC(=O)C(CS)Cc1ccccc1` (stereo not drawn), for which the outcome in test [1] was inactive. Moreover, the Potency entry (in test [6]; in the test with Papain (Carica papaya)) was “inactive” in each case.
Regarding `S=C(S)OC1CC2CC1C1CCCC21` (stereo not drawn), the outcome in test [1] was inactive. Besides, the Potency result (in test [6]; with Papain (Carica papaya)) was “inactive” in each case.
In the case of `Clc1ccc(N2CCN(Cc3c[nH]c4ncccc34)CC2)cc1`, the outcome in test [1] was inactive. Further, the Potency entry (in test [6]; with Papain (Carica papaya)) was “inactive” in each case.
Consider `COc1cc2c(CCNC(C)=O)c[nH]c2cc1Cl`, for which, in test [1], the outcome was inactive. The Potency entry (in test [6]; with Papain (Carica papaya)) was “inactive” throughout.
In the case of `Cc1cc(NC(=O)Nc2ccc3c(ccn3C)c2)sn1`, the outcome in test [1] was inactive. Besides, the Potency result (in test [6]; with Papain (Carica papaya)) was “inactive” in each case.
As for `O=C(Nc1ccncc1)c1cc([N+](=O)[O-])ccc1Cl`, in test [1], the result was inactive. Besides, the Potency result (in test [6]; with Papain (Carica papaya)) was “inactive” throughout.
Take `CC(=O)SCC[N+](C)(C)C`: the outcome in test [1] was inactive. Moreover, the Potency entry (in test [6]; in the test with Papain (Carica papaya)) was “inactive” in each case.
As for `Clc1ccc(N2CCN(Cc3cc4ccccn4n3)CC2)cc1`, the outcome in test [1] was inactive. Moreover, the Potency result (in test [6]; with Papain (Carica papaya)) was “inactive” in each case.
Take `NCCSSCCN`: the outcome in test [1] was inactive. Also, the Potency result (in test [6]; with Papain (Carica papaya)) was “inactive” in each case.
Regarding `CNC(=O)[C@H]1O[C@@H](n2cnc3c(NCc4ccc(N)cc4)ncnc32)[C@H](O)[C@@H]1O`, in test [1], the outcome was inactive. For the same compound, the Potency entry (in test [6]; with Papain (Carica papaya)) was “inactive” in each case.
As for `NC[C@H]1O[C@@H](n2cnc3c(N)ncnc32)[C@H](O)[C@@H]1O`, in test [1], the outcome was inactive. In addition, the Potency result (in test [6]; in the test with Papain (Carica papaya)) was “inactive” in each case.
Turning to `CN(C)C(N)=NCCC[C@H](N)C(=O)O`, the outcome in test [1] was inactive. The Potency entry (in test [6]; with Papain (Carica papaya)) was “inactive” in each case.
`NCCCS(=O)(=O)O`: the outcome in test [1] was inactive. The Potency result (in test [6]; with Papain (Carica papaya)) was “inactive” each time.
As for `Nc1nc(Cl)nc2c1ncn2[C@@H]1O[C@H](COP(=O)(O)OP(=O)(O)OP(=O)(O)O)[C@@H](O)[C@H]1O`, the outcome in test [1] was inactive. Also, the Potency result (in test [6]; with Papain (Carica papaya)) was “inactive” in each case.
For the compound `CN(C)c1nc(N)c(C(=O)N=C(N)N)nc1Cl`, the result in test [1] was inactive. In addition, the Potency result (in test [6]; with Papain (Carica papaya)) was “inactive” in each case.
Take `O=C1NC(=O)/C(=C/c2ccc(-c3ccc(F)cc3O)o2)S1`: in test [1], the result was inactive. Moreover, the Potency result (in test [6]; with Papain (Carica papaya)) was “inactive” each time.
With `COc1cc(C(O)CO)ccc1OS(=O)(=O)O` (stereo not drawn), the outcome in test [1] was inactive. The Potency entry (in test [6]; with Papain (Carica papaya)) was “inactive” throughout.
`OC[C@H]1O[C@@H](n2cnc3c(NC4CCCC4)ncnc32)[C@H](O)[C@@H]1O`: in test [1], the outcome was inactive. In addition, the Potency result (in test [6]; in the test with Papain (Carica papaya)) was “inactive” in each case.
As for `COc1ccc(NC(=O)/C=C/c2ccc(Cl)cc2)cc1`, the outcome in test [1] was inactive. Further, the Potency result (in test [6]; with Papain (Carica papaya)) was “inactive” each time.
As to `O=C(O)c1cc(=O)c2c(Cl)cc(Cl)cc2[nH]1`, in test [1], the result was inactive. For the same compound, the Potency result (in test [6]; with Papain (Carica papaya)) was “inactive” in each case.
As to `Nc1nc(Cl)nc2c1ncn2[C@@H]1O[C@H](CO)[C@@H](O)[C@H]1O`, in test [1], the result was inactive. The Potency entry (in test [6]; with Papain (Carica papaya)) was “inactive” throughout.
